Test results published in PubChem BioAssay AID1645857 (Buhrlage Lab, Dana-Farber Cancer Institute and Novartis …, 2021).
In all, about 47,000 compounds went through this assay and about 1,400 (3%) were called active. No stated cut-off is given here; in the data, active means inhibition above about 30%; inactive means the rest. The sample as a whole holds a higher share of actives than the screen did.

molecular target: Ubiquitin carboxyl-terminal hydrolase 28 (Homo sapiens) (UniProt Q96RU2); test: blocks human USP28 ubiquitin-rhodamine cleavage (AID 1645857); conditions: purified USP28, Ub-rhodamine cleavage fluorescence, 30 min; at 25 µM; active compounds read high
Sequence (Q96RU2 whole entry, looked up): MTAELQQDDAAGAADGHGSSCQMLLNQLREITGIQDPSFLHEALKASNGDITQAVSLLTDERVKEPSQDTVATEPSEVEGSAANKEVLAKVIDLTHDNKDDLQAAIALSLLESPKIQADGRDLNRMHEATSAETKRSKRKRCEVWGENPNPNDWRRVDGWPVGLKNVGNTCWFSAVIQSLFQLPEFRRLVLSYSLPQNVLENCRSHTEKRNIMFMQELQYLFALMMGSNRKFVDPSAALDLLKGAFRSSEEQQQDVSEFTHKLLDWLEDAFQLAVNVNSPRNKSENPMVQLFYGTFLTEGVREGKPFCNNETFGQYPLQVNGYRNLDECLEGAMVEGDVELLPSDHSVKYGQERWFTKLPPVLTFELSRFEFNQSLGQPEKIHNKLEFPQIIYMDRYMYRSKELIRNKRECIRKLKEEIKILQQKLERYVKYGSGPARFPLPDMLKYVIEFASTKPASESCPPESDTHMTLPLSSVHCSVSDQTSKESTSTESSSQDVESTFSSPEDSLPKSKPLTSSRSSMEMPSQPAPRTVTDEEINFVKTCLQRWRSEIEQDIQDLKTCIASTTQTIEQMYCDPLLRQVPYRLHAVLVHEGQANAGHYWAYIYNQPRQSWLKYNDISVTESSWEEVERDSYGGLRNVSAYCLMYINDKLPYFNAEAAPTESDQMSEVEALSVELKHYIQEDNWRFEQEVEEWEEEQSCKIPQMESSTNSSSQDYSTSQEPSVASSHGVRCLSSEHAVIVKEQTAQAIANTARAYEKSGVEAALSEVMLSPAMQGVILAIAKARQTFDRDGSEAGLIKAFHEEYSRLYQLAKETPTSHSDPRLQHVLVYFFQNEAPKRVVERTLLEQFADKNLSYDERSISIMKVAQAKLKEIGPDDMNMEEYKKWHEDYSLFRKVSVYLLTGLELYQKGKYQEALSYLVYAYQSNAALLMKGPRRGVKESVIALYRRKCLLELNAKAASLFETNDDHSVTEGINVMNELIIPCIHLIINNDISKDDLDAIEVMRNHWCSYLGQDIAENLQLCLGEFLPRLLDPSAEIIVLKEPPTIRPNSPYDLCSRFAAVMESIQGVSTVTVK

inhibition, active:
C=C1CCC2[C@](C)(CCC[C@]2(C)C(=O)OC)[C@H]1CCc1ccoc1/C=C/C(=O)O (stereo partly drawn) 48%
CCOc1ccccc1NC(=O)Nc1cc(-c2nc3ccccc3o2)ccc1OC 30.8%
Cc1c(-c2nn3c(-c4ccco4)nnc3s2)cccc1[N+](=O)[O-] 33.6%
COc1ccc(CNC(=O)c2[nH]nc3c2CCc2ccccc2-3)cc1 30.6%
CC(C)CN1C[C@@]23CN(C(=O)NCCc4ccc(F)cc4)C[C@@H](C[C@@H]2S1(=O)=O)O3 32.3%
COc1cc(Cn2cnc3c([nH]c4ccc(Br)cc43)c2=O)cc(OC)c1 43.8%
CCOc1ccccc1-c1nc(-c2nnn(Cc3ccccc3)c2C)no1 41.4%
Cc1ccc(NC(=O)C2CCN(S(=O)(=O)c3cnc[nH]3)CC2)cc1Cl 39%
COc1cc(NC(=O)c2noc3c2CCc2sccc2-3)cc(OC)c1 43.6%
O=C1COc2ccccc2N1Cc1noc(-c2ccccc2)n1 72.3%
O=C(Nc1nnc(-c2cccc([N+](=O)[O-])c2)o1)C1CCN(S(=O)(=O)c2ccc3c(c2)CCC3)CC1 46.2%
Cn1c(SCc2ccc(Cl)cc2)nnc1-c1ccc2c(c1)OCCO2 41%
O=C(NCc1cccnc1)C1CCN(c2cnc(N3CCCCCC3)nc2)CC1 60.9%
CCCCOc1ccc(C(=O)Nc2ccc3c(c2)CCC(=O)N3CCC)cc1 84.6%
O=C1C(O)=C(c2ccc(O)c(O)c2)C(=O)C(O)=C1c1ccccc1 66.9%
COc1ccc(/C=C/C(=O)Nc2ccc3c(c2)OCCO3)cc1Br 76.8%

inhibition, inactive:
Cc1cc(C)n(CC2CCCCN2CC(=O)NC2(C#N)CCCC2)n1 (stereo not drawn) 0.626%
CC(C)c1ccc(OCC(=O)NCc2nnnn2-c2ccc(Cl)cc2)cc1 20.1%
CCCc1cc(=O)[nH]c(N2CCN(c3ccc(Cl)cc3)CC2)n1 0.253%
CCc1cccc(NC(=O)C2CCN(c3ccncc3)CC2)c1 22%
CCOC(=O)c1cnn(-c2ccc(C(=O)Nc3ccc(C(C)=O)cc3)cn2)c1N -5.3%
COc1ccc(NC(=O)CCN2C(=O)c3cccnc3Sc3ccccc32)cc1 9.9%
Cc1c(-c2noc(-c3cccc(N(C)C)c3)n2)nnn1Cc1cccc(F)c1 -4.14%
CN1CCN(S(=O)(=O)c2cccc(C(=O)Nc3cccc(S(N)(=O)=O)c3)c2)CC1 0.55%
O=c1c2[nH]c3ccc(Cl)cc3c2ncn1Cc1cccnc1 -8.15%
COc1ccccc1NC(=O)CCC(=O)N1CCSc2ccccc21 -4.12%
O=C(c1cc2c(=O)n3ccccc3nc2n1Cc1ccccc1)N1CCN(c2ccccc2)CC1 -0.309%
COc1ccc(NC(=O)CCC(=O)c2ccc3c(c2)OCCO3)cc1S(=O)(=O)Nc1ccc(Cl)cc1 16.3%
O=C(CCN1C(=O)c2cccnc2Sc2ccccc21)Nc1cc(F)ccc1F 11%
COc1cc(N2CC[C@@H]3[C@@H](CO[C@H]3CNC(=O)C3CC3)C2)ncn1 5.25%
Cc1noc(-c2cccn(Cc3cc(F)ccc3F)c2=O)n1 29%
Cc1noc(CNC(=O)c2cc(-c3ccco3)on2)n1 -29.2%
O=C1CO[C@H]2CN(Cc3ncc[nH]3)C[C@H]2N1c1ccccc1 19.7%
CN(C)C(=O)CN1CCC2(CC1)CN(Cc1ccccn1)C(=O)CO2 8.76%
CCCCCCSc1ncnc2c1sc1nc(-c3ccccc3)c3c(c12)CC(C)(C)OC3 -0.572%
COc1ccccc1C(=O)Nc1cccc(Oc2ccccc2)c1 19.6%
Cc1cccc(S(=O)(=O)NCCc2cn(C)c3ncccc23)c1 -5.33%
Cn1nc(C2CCCN(Cc3cc(F)cc(F)c3)C2)c2nccnc21 (stereo not drawn) -9.38%
Cc1ccc(C(=O)Nc2nccnc2C(=O)NCc2ccc3c(c2)OCO3)cc1 -7.28%
COc1ccc(C(=O)N2CCCN(c3ncccc3-c3nc(C)no3)CC2)cc1 5.18%
Cc1ccc(NC(=O)Cc2nc(-c3ccccc3)n[nH]2)cc1 -4.45%
Cc1cccc(-c2nnc(-c3cccc(S(=O)(=O)N4CCCC4)c3)o2)c1 4.29%
Cc1cc(N)nc2c1c(C)nn2-c1ncc(C(F)(F)F)cc1Cl -20.8%
CC(C)=CCc1cc(O)ccc1O -0.0939%
O=C(Nc1ccc2c(c1)OCO2)N1CCCCCC1 -1.57%
Cc1cccc(OCc2nnc(C3(c4ccc(F)cc4)CCOCC3)o2)c1 13.2%
Cc1ccc(NC(=O)CSc2nnc(-c3cnccn3)n2Cc2ccco2)cc1C -1.17%
CC(NS(=O)(=O)c1ccc2c(c1)SCC(=O)N2)c1ccccc1 (stereo not drawn) 13%
CN(C)c1cccc(C2CN(C(=O)c3ccc4n[nH]nc4c3)CCO2)n1 (stereo not drawn) 8.99%
Cc1ccccc1NC(=O)c1ccc(-c2nc3cccnc3n(C3CCCC3)c2=O)cc1 -11.7%
Cc1c(C(=O)NC2CCCCC2)oc2ccccc12 3.81%
Cc1oc(-c2cccc(Cl)c2)nc1Cn1c(=O)n(C(C)C)c(=O)c2ccccc21 -19%
O=C(CCc1nnc2n(Cc3ccc(Cl)cc3)c(=O)c3ccccc3n12)NCCN1CCOCC1 -1.7%
Cn1ccc(C(=O)NCc2cnc(C3CCCCO3)nc2)n1 (stereo not drawn) 6.1%
CC(=O)N1CCc2cc(S(=O)(=O)NCC(=O)NCc3ccc4c(c3)OCO4)ccc21 -1.7%
COc1ccc2[nH]c3c(NCCCN4CCOCC4)ncnc3c2c1 -8.4%
CCc1nnc(C2CCN(C(=O)c3ccc(F)cc3F)CC2)s1 -5.47%
CNc1cccc(C2CN(C(=O)c3cnn4cccnc34)CCO2)n1 (stereo not drawn) -3.02%
O=C(Nc1ccc2c(c1)OCO2)c1sc2cc(Cl)ccc2c1Cl -10.3%
Cc1ccc(NC(=O)NCc2nnnn2-c2ccccc2)cc1C 5.32%
COCCN1C(=O)CCc2cc(NS(=O)(=O)c3cc(C)cc(C)c3)ccc21 -19.5%
CC(CCc1ccccc1)NCc1c(C(=O)O)n(Cc2ccccc2F)c2ccccc12 (stereo not drawn) 23%
O=C(O)c1cc(-c2ccc(-c3ccccc3F)o2)nc2ccc(F)cc12 -179%
COc1ccc(CCNC(=O)c2ccccc2OCc2ccc(F)cc2)cc1 10.8%
CC1=C(C(=O)Nc2ccc(C)cc2C)C(c2cccs2)n2c(nc3ccccc32)N1 (stereo not drawn) 6.45%
Cc1cc(C)c(-c2nnc(NC(=O)c3ccc(-c4ccccc4)cc3)s2)c(C)c1 -5.98%
CCCOc1ccc(NC(=O)c2ccc(Br)cc2)c2cccnc12 -10.2%
CC1CCCCN1Cc1nc2c([nH]1)c(=O)n(C)c(=O)n2C (stereo not drawn) -0.186%
COC(=O)c1ccc(C2c3[nH]c4ccccc4c3C[C@H]3C(=O)N(CC4CCCO4)CC(=O)N23)cc1 (stereo partly drawn) -2.7%
CCN1C[C@H]2C3(CCN(S(=O)(=O)c4ccccc4)CC3)CC[C@@]2(C(=O)NC)C1 0.022%
CC1CCN(S(=O)(=O)N2CCCC(C(=O)Nc3ccccc3Cl)C2)CC1 (stereo not drawn) -2.94%
CC(C)c1cc(N2CCN(CCc3ccccc3)CC2)n2c(nc3ccccc32)c1C#N -23.5%
COc1ccccc1NC(=O)Nc1ccc(CCc2nc3ccccc3[nH]2)cc1 -8.19%
CCc1nc2ccc(C(=O)Nc3nc(-c4ccc5c(c4)CCN5C(=O)c4ccc(C)cc4)c(C)s3)cc2nc1CC -7.6%
Cc1nc2ccccc2c(=O)n1CC(=O)N1CCCc2ccccc21 6.83%
Cc1ccnc(Nc2nc(-c3ccccc3)c3cc(Cl)ccc3n2)n1 12.6%
Cc1cccc(NC(=O)c2ccc(N3CCC(C)CC3)c([N+](=O)[O-])c2)c1C -2.68%
O=C(N[C@H]1C[C@@H]2C[C@H]1N(C(=O)c1ccc3c(c1)OCO3)C2)c1ccccc1 -126%
CC1CCC/C=C/C=C/C(=O)CC(O)C/C=C\C=C\C(O)C/C=C/C=C\C(=O)O1 (stereo not drawn) 2.22%
COc1cc(-c2nc3sc4c(c3c(=O)[nH]2)CCC(C)C4)ccc1OCc1ccc(C)cc1 (stereo not drawn) 13.3%
Cc1nc(C2CCCN(C(=O)c3cccnc3N)C2)nc2c1CC(=O)N2Cc1ccccc1 (stereo not drawn) -6.04%
Cc1ccc(-c2ncc(C(=O)Nc3ccccc3C)c(-c3ccncc3)n2)cc1 -83.7%
Cc1ccc(C)c(CSc2nc(-c3ccco3)nc3c2c(=O)n(C)c(=O)n3C)c1 -10.3%
COc1ccccc1N1C(=O)c2ccccc2N2C(=O)c3ccccc3C12 (stereo not drawn) 6.01%
Cc1ccc(Cl)cc1NC(=O)N1CCc2nc(N3CCCCC3)ncc2C1 -54.3%
Cc1cc(F)ccc1NC(=O)Cc1n[nH]c(Cc2ccccc2)n1 -17.7%
COc1ccc2c(c1)OC[C@@H](Cc1ccccc1)N(Cc1ccncc1)[C@H]2C 8.99%
Cc1nn(-c2ccccc2)c(C)c1S(=O)(=O)N1CCN(c2ccccn2)CC1 -7.5%
